Tau ThT inhib: qHTS for Inhibitors of Tau Fibril Formation, Thioflavin T Binding | Microtubule-associated protein tau (Homo sapiens), P10636 | recombinant tau K18 P301L, heparin-induced fibrillization, ThT fluorescence | Potency, µM (top dose mostly 57.4 µM), for the others: at the highest dose activity, negative = inhibition, actives largely listed as inhibitors | hit rate 2.1% among 270,000; also: potency is read from the fitted curve at half-maximal effect; nearly all actives have a fitted effect of over 55% in size
Target sequence (P10636 561-689 P618L limits assumed): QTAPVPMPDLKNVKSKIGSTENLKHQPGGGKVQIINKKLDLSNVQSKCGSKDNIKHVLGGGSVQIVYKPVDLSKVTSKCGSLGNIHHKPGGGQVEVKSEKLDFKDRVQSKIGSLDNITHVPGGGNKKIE
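ThT emission at 510 nm, taken 1 hr after adding 30 uM dye, quantifies aggregates formed when 20 uM heparin acts on human tau K18 P301L for 6 hr at 37 C.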
KDM4E inh: qHTS Assay for Inhibitors of Human Jumonji Domain Containing 2E (JMJD2E). JMJD2E catalytic domain, FDH-coupled NADH fluorescence (FDH is formaldehyde dehydrogenase). Potency, µM (doses to about 57.1 µM), for the others: at the top dose activity change, negative = inhibition, most hits filed as inhibitors. hit rate 1.6% among 230,000. AID 2147, 2009; active = well fitted inhibition curve with a large enough effect, not every such curve was filed as active; inconclusive = small, poorly fitted or top-dose-only effect, or another doubt; inactive = no such curve, though single readings can be large or run the other way;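 also: potency is read from the fitted curve at half-maximal effect; 0% = wells with enzyme and -100% = buffer wells without enzyme; nearly all actives have a fitted effect of over 50% in size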
Tau fluor cs: Counterscreen qHTS for Inhibitors of Tau Fibril Formation, Fluorescence Polarization; hit rate 0.93% among 280,000; tau K18 P301L Alexa594 fluorescence, heparin fibrillization; Potency, µM (doses to about 57.7 µM), inactives show at the highest dose activity change, negative = decrease; also: potency is read from the fitted curve at half-maximal effect; nearly all actives have a fitted effect of over 55% in size
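Human tau K18 P301L (15 uM unlabeled, 0.24 uM Alexa 594-labeled) in 100 mM sodium acetate pH 7 with 20 uM heparin, 6 hr at 37 C. ThT 30 uM added, 1 hr ambient; Alexa 594 FP and total fluorescence read at 555/632 nm.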
PNC inhibitor: High Content Assay for Compounds that inhibit the Assembly of the Perinucleolar Compartment; PC3M PTB-GFP, PNC prevalence imaging, 16 h; hits give low values; activity change (PNC), negative = inhibition, % at 10 µM; AID 2417, 2010; hit rate 3.1% among 140,000;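 active = readout at or below -70, meaning at least 70% loss of cells showing the perinucleolar compartment, a nuclear body marking cancer cells; inconclusive = readout between -30 and a set limit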;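 also: plate controls were DMSO wells for no effect and camptothecin positive control wells for full effect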
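PC3M cells stably expressing PTB-GFP, 750–1000 cells/well, treated 16 h at 37 °C with compound (23 nl of library stock), in duplicate. After paraformaldehyde fixation and Hoechst stain, imaged at 20x; PNC prevalence scored by image analysis.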
NPSR antagonist: qHTS Assay for Antagonists of the Neuropeptide S Receptor: cAMP Signal Transduction; CHO-NPSR cells, cAMP TR-FRET, antagonist mode; Potency, µM (series often up to 38.3 µM), inactives show at the top dose activity change, negative = inhibition, most hits filed as inhibitors; hit rate 1% among 220,000; also: potency is read from the fitted curve at half-maximal effect; nearly all actives have a fitted effect of over 50% in size
Target sequence (Q6W5P4 whole entry, looked up): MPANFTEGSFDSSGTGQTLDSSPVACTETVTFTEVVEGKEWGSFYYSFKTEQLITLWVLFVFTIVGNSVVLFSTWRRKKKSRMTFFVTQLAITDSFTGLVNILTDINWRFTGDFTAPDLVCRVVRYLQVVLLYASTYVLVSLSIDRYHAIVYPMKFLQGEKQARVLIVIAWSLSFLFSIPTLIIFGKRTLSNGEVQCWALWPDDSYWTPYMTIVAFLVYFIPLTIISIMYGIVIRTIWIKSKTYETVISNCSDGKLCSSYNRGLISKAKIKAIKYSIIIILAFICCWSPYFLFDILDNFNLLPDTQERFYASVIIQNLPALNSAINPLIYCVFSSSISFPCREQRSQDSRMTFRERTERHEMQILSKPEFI
Tau fibril FP: qHTS for Inhibitors of Tau Fibril Formation, Fluorescence Polarization; Microtubule-associated protein tau (Homo sapiens), P10636; K18 P301L tau heparin fibrillization, Alexa594 FP, 6 h; Potency, µM (titrated, usually from 57.7 µM), without a hit: top-dose activity, negative = inhibition, hits mostly inhibitors; hit rate 0.39% among 280,000; also: potency is read from the fitted curve at half-maximal effect; nearly all actives have a fitted effect of over 55% in size
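Recombinant K18 P301L […], labeled with Alexa 594 at 0.24 uM over 15 uM unlabeled; heparin inducer 20 uM final; 37 C, 6 hr; FP endpoint.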
Active calls of the source: *; ? = inconclusive; / = no result given; [ ] = another dose, or the depositor's remark. The list is not random: actives were taken first. Their share in the collection is about 5.1%. Unless noted, calls follow the shape of the dose curve; as a rule, active = well fitted curve in the direction sought with a large enough effect; inconclusive = small, poorly fitted or top-dose-only effect, or another doubt; inactive = no such curve, though single readings can be large; an effect the other way counts as inactive or inconclusive. Unless noted, % is scaled to controls: 0 for no effect and ±100 for the full control effect.

SMILES | Tau ThT inhib | KDM4E inh | Tau fluor cs | PNC inhibitor | NPSR antagonist | Tau fibril FP
COc1ccc(-c2csc(NNC3=NCCCCC3)n2)cc1 | 25µM* | -12% | -22% | / | -24% | ?
O=C(Nc1cccc(-c2nc3ccccc3o2)c1)c1cccc2c(Cl)cccc12 | -8% | / | -13% | / | / | ?
COCCN1Cc2cccc(C(=O)Nc3c(C)cc(C)cc3C)c2C1=O | -17% | -1% | -13% | ? | ? | 4%
CCn1cc2nc(SCC(=O)Nc3ccc(C)cc3C)n(Cc3ccc(C)cc3)c(=O)c2n1 | -13% | / | -12% | / | / | -2%
N#Cc1c(N2CCCC2)nc(N)c2c(N)nc(N3CCCC3)cc12 | ? | ? | 13µM*[quencher] | 27 | -7%[46.1 µM] | 11%
CC(C(=O)Nc1ccc(OC(F)(F)F)cc1)N1Cc2ccccc2C1=O (stereo not given) | 3% | / | -15% | / | / | -7%
COc1ccccc1NC(c1cccnc1)c1ccc2cccnc2c1O (stereo not given) | ? | 11µM* | -14% | 67 | -17% | -11%
Cn1c2c(c(=O)n(C)c1=O)[C@@]1(C(=O)Nc3ccccc31)C(C#N)=C(N)O2 | 14µM* | ? | -23% | -9 | -3%[46.1 µM] | ?
Cc1ncc(/C=C2\C(=O)Nc3ccccc32)[nH]1 | 16µM* | -9% | -12% | / | 48% | 1%
Cn1c(=O)c(=O)n(C)c2cc(C(=O)NCc3ccccc3Cl)ccc21 | -17% | / | -19% | / | / | -1%
CC(=O)N1CC=C2C(C#N)=C(N)C(C#N)(C#N)[C@H](c3ccoc3)[C@H]2C1 | ? | ? | -23% | ? | 10%[46.1 µM] | ?
COc1cc(/C=N/NC(=O)c2cccc([N+](=O)[O-])c2)ccc1OC(=O)c1ccco1 | ? | -10% | ? | / | -4% | -1%
Cc1cc(/C=C2/SC(=O)NC2=O)c(C)n1-c1ccc(N2CCOCC2)cc1 | -14% | -4% | -4% | ? | -23% | 1%
CC1=C(c2cccc(Cl)c2)S(=O)(=O)NC1=NCc1ccccc1C | 7% | / | 0% | / | / | -9%
COc1cc(-c2nc(Cc3c(F)cccc3Cl)no2)cc(OC)c1OC | ? | ? | 16µM*[quencher] | -1 | ? | -14%
COc1ccc2c(c1)Cc1sc(NC(=O)c3cccs3)nc1-2 | 13µM* | 11µM* | ? | ? | ? | ?
CC(=O)C1=C(C)NC(SCC(=O)c2cc(Cl)ccc2Cl)=C(C#N)C1c1ccco1 (stereo not given) | 28µM* | ? | ? | -20 | 10µM* | ?
Cc1cc(C2CCCCC2)n(O)c(=O)c1 | -5% | 10µM* | -6% | / | / | 6%
COc1ccc(Nc2nc(C(=O)NCc3ccco3)cs2)cc1 | ? | -20% | ? | / | -16% | ?
O=C(N/N=C/c1ccccc1[N+](=O)[O-])c1ccc2c(c1)OCCO2 | ? | 13% | -13% | / | -11% | 7%
Cc1ccc[n+](Cc2ccc([N+](=O)[O-])cc2)c1 | -10% | -5% | -13% | / | -15% | -6%
Cc1ccc(S(=O)(=O)/N=C2\CN(C)C(=O)N2C)cc1 | -12% | 7% | -9% | -113* | 12% | -7%
CCCc1cc(=O)[nH]c(SCC(=O)Nc2ccc(OC(F)F)cc2)n1 | 4% | 3% | 9% | -94* | 2%[46.1 µM] | 6%
Cc1csc(=O)n1CC(=O)OCc1cccc2ccccc12 | -3% | 2% | -10% | -100* | 17%[46.1 µM] | -2%
O=C(NNC(=O)c1ccccc1[N+](=O)[O-])c1ccccc1[N+](=O)[O-] | 1% | -9% | 9% | / | 16% | 3%
SMILES | Tau ThT inhib | KDM4E inh | Tau fluor cs | PNC inhibitor | NPSR antagonist | Tau fibril FP
COc1ccc(C2=CC3=C(Br)C(=O)C(C)(OC(=O)c4ccc(Cl)nc4)C(=O)C3=CO2)cc1 (stereo not given) | 28µM* | -4% | ? | / | 11% | ?
Cc1nc2c(c(-c3ccccc3)c1C#N)C(=O)c1ccccc1-2 | -4% | 3% | -19% | 114 | -6%[46.1 µM] | 3%
Cc1ccc(C)c2c1[nH]c1ccccc12 | ? | -5% | ? | 26 | 9%[46.1 µM] | 0%
O=C(N/N=C/c1cccc(F)c1)c1c(O)c2c([nH]c1=O)CCCC2 | 6% | -3% | 3% | -114* | 19% | -1%
COc1ccc2nc(N=Nc3c(O)ccc4ccccc34)sc2c1 | 2.8µM* | 8% | ? | 19 | 4% | -4%
Cc1ccc(CN2CCC(CNC(=O)c3cnn(-c4ccccc4)c3C3CCN(C(=O)OC(C)(C)C)CC3)CC2)cc1 | -12% | / | -7% | / | / | -7%
N=c1n(CCN2CCCC2)c2ccccc2n1CC(O)c1ccco1 (stereo not given) | -9% | 7% | -4% | -92* | -1%[46.1 µM] | 3%
COc1ccc(-c2csc(Nc3ccc(S(=O)(=O)Nc4cc(C)on4)cc3)n2)cc1C | 13µM* | ? | ? | / | -51% | 13%
CCCCCCCCCCCCCCCC[n+]1ccc(/C=N/O)cc1 | ? | -2% | 8% | 11 | 5µM* | 14%
Cc1cc(C)nc(-n2nc(C)c3c2N(Cc2ccccc2F)C(=O)CC3c2ccc(Cl)cc2)n1 (stereo not given) | -11% | / | 6% | / | / | 10%
Cc1cccc(OCCSc2nc3ccccc3n2CC(=O)N2CCOCC2)c1C | -10% | / | -11% | / | / | 2%
COc1ccc(O)c(/C=N/NC(=O)CSc2nnc(C)n2-c2ccccc2)c1 | -9% | 22µM* | -7% | -21 | -4%[46.1 µM] | 8%
C=C(C)C(=O)/C=C/c1ccc(C(F)(F)F)cc1 | -1% | 16% | 3% | / | / | 3%
Cc1ccc(-c2nc(SCC(=O)NCc3ccco3)c3c(=O)n(C)c(=O)n(C)c3n2)cc1 | -1% | / | 4% | / | / | 0%
O=[N+]([O-])c1ccc(/C=N/N/C(=N/c2ccccn2)c2ccccn2)cc1 | ? | -7% | -12% | -29 | -7%[46.1 µM] | -6%
COc1ccc(OC)c(NC(=O)CSc2n[nH]c(-c3ccccc3Cl)n2)c1 | -16% | / | -28% | / | / | -3%
COC(=O)c1cccc(N2C(=O)C(Cl)=C(N3CCOCC3)C2=O)c1 | 14µM* | -2% | ? | -22 | 5%[46.1 µM] | 28µM*
CCOC(=O)C1CCCN(C(=O)Cn2cnc3c2c(=O)n(C)c(=O)n3C)C1 (stereo not given) | -7% | 2% | 5% | -15 | -6%[46.1 µM] | 4%
C=C(C(C)=O)C(O)c1ccc2ccccc2c1 (stereo not given) | 3% | 0% | 3% | / | / | 1%
COc1cc(-c2cc(=O)c3c(O)cc(O)cc3o2)ccc1O | ? | 2% | -16% | / | 16% | -15%
